Test results published in PubChem BioAssay (EPA / NIEHS).
Records with an inconclusive call do not appear. Calls of active or inactive are those of the source. Rule for the calls: active = hit-call score of the fitted dose curve at least 0.9, where 1 is the maximum; inconclusive = response in the unintended direction; inactive = score below 0.9.

These molecules were tested against human Serotonin, 5-Hydroxytryptamine Receptor 6 (5HT6), HTR6 (gene 3362) (UniProt P50406) (assay: NVS_GPCR_h5HT6: NovaScreen (NVS) G Protein-Coupled Receptor Assay for human Serotonin, 5-Hydroxytryptamine Receptor 6 (5HT6) (AID 2283253)).
human Serotonin, 5-Hydroxytryptamine Receptor 6 (5HT6), HTR6 (gene 3362), sequence (P50406 whole entry, looked up): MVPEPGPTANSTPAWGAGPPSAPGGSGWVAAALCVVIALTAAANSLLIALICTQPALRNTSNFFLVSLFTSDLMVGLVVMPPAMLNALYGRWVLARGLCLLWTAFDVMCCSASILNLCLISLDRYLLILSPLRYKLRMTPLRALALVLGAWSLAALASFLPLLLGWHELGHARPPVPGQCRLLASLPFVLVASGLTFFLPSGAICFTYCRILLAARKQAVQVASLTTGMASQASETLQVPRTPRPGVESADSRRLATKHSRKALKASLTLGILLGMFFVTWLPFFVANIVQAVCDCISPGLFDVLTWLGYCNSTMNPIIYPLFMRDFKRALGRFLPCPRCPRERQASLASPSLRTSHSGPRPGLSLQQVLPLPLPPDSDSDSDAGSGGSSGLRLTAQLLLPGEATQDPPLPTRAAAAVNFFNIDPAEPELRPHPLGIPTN
How it was run: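 Filter scintillation counting of radioligand displacement from HEK293-expressed 5HT6, 1 hour post-dose, with loss of signal relative to DMSO. Single 25 uM duplicates first, with concentration series for confirmation.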

| SMILES | outcome | AC50 |
| --- | --- | --- |
| CCCCCOC(=O)c1ccccc1C(=O)OCCCCC | inactive |  |
| O=[N+]([O-])c1ccc(Oc2ccc(Cl)cc2Cl)cc1 | inactive |  |
| [Cl-].[Cl-].[Hg+2] |  | 1.56 µM (active) |
